From PubChem BioAssay AID1734 (Vanderbilt High Throughput Screening Facility, 2009) come the findings set out here.

A short description of assay [1]: KCC2 and NKCC1 inhibition by rubidium flux, cell-based, NKCC1 counter-screen (AID 1734). To be noted: KCC2-expressing cells, NKCC1 counter-screen. In general terms: The purpose of a counterscreen is to sort out artefacts and off-target activity.
The target in assay [2] is Solute carrier family 12 member 5 (Homo sapiens) (UniProt Q9H2X9). Described as above. The settings on record: KCC2-expressing cells.
Sequence of Solute carrier family 12 member 5 (Homo sapiens) (Q9H2X9 whole entry, looked up): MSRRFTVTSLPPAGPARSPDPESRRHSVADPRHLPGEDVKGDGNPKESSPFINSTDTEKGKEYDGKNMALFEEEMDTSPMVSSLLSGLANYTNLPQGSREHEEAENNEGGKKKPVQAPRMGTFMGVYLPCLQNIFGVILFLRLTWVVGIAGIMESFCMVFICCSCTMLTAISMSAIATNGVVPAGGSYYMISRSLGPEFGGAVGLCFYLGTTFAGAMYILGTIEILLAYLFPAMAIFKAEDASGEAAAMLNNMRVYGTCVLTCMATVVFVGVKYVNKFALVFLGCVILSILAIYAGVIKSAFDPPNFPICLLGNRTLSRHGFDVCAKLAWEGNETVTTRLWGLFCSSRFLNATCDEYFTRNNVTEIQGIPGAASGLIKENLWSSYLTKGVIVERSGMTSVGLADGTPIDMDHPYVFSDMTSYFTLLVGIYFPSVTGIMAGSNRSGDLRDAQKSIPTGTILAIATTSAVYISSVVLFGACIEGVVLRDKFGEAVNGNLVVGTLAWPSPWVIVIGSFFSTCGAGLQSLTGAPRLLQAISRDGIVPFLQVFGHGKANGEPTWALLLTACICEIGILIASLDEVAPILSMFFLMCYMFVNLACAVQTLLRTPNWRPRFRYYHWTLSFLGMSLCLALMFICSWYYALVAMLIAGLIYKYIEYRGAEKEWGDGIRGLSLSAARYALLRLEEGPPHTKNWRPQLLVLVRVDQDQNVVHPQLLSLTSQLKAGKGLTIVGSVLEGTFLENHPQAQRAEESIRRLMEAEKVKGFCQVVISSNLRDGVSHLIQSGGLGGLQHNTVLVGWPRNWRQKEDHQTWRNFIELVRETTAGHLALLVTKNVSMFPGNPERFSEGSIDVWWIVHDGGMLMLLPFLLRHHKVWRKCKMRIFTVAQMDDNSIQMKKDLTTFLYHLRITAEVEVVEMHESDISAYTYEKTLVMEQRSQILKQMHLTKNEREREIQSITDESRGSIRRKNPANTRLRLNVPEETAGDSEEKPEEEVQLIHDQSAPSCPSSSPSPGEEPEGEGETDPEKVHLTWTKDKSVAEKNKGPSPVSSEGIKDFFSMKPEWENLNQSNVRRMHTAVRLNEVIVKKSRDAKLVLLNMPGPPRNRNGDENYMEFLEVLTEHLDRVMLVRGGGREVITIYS

One may read the inhibition as the percentage by which the read-out fell short of the control. Higher therefore signals a strong effect.

Calls of active or inactive are those of the source. How the calls were made is not given here.

Take `Cc1cnc(NC(=O)CSc2nnc(Cc3ccccc3)o2)s1`: the figures for the inhibition in assay [1] (at 5 µM) and in assay [1] (at 50 µM) were 9.9% and 16.8%, respectively.

As for `Cc1csc(NC(=O)CSc2ccc(-c3ccccc3)nn2)n1`, the inhibition in assay [1] (at 5 µM) amounted to 12.9%; in assay [1] (at 50 µM), 19.7%.

Turning to `Cc1ccc(-c2ccc(S(=O)(=O)NCC3CCCO3)cc2)cc1` (centres undefined), the inhibition in assay [1] (at 5 µM) turned out to be 21.8%; in assay [1] (at 50 µM) it was 26.6%.

On to `CCc1ccc(OCCNC(=O)c2ccccc2SCc2ccc(F)cc2)cc1`, for which the inhibition amounted to 45.3% in assay [1] (at 5 µM) and 47.9% in assay [1] (at 50 µM). The result in assay [2] was inactive.

In the case of `O=C(Nc1ccc(S(=O)(=O)NCc2ccccc2)cc1)c1ccccc1[N+](=O)[O-]`, the results for the inhibition in assay [1] (at 5 µM) and in assay [1] (at 50 µM) were 24.2% and 31.2%, respectively.

On to `CC1Cc2ccccc2N1C(=O)c1ccc(N2CCCC2)c([N+](=O)[O-])c1` (centres undefined), for which the inhibition in assay [1] (at 5 µM) turned out to be 22.9%; in assay [1] (at 50 µM) it was 48.5%.

In the case of `Cc1ccc(NC(=O)c2ccccc2NS(=O)(=O)c2ccc(Cl)s2)cc1`, the inhibition was found to be 65.1% in assay [1] (at 5 µM) and 68.4% in assay [1] (at 50 µM). Also, the call in assay [2] was inactive.

On to `O=C(CCS(=O)(=O)Cc1ccccc1)Nc1nc2c(s1)CCCC2`, for which the inhibition is 35.8% in assay [1] (at 5 µM) and 37.1% in assay [1] (at 50 µM).

As for `O=C(/C=C/c1ccccc1)Nc1scc(-c2ccccc2)c1C(=O)O`, the inhibition in assay [1] (at 5 µM) was determined as 25.2%; in assay [1] (at 50 µM), 72.8%.

As to `O=C(NCCOc1ccccc1F)c1ccccc1SCc1ccc(F)cc1`, the inhibition in assay [1] (at 5 µM) is 34.2%; in assay [1] (at 50 µM), 45.8%.

For the compound `O=C(Cn1cnc2c(nnn2Cc2ccccc2)c1=O)N1CCCc2ccccc21`, the values for the inhibition in assay [1] (at 5 µM) and in assay [1] (at 50 µM) were 23.4% and 33.2%, respectively.

Turning to `O=S(=O)(NCc1ccccc1)c1ccc(Cl)c(S(=O)(=O)NCc2ccccc2)c1`, the inhibition is 13.5% in assay [1] (at 5 µM) and 30.5% in assay [1] (at 50 µM).

`CC(C)c1onc(C(=O)N2CCN(Cc3ccccc3)CC2)c1[N+](=O)[O-]`: the inhibition in assay [1] (at 5 µM) is 6.1%; in assay [1] (at 50 µM), 15.5%.

Consider `O=C(OCC(=O)N1CCN(C(=O)c2ccco2)CC1)c1sc2ccccc2c1Cl`, for which the results for the inhibition in assay [1] (at 5 µM) and in assay [1] (at 50 µM) were 33.3% and 55.4%, respectively.

With `O=C(Cn1cnc2c(nnn2Cc2ccc(F)cc2)c1=O)N1CCCc2ccccc21`, the inhibition was 28.1% in assay [1] (at 5 µM) and 27.7% in assay [1] (at 50 µM).

`O=C(Cn1cnc2c(nnn2Cc2ccccc2)c1=O)c1ccc(Cl)cc1`: the inhibition was found to be 25.1% in assay [1] (at 5 µM) and 40.6% in assay [1] (at 50 µM).

On to `Cc1ccc(Nc2nnc(SCC(=O)c3cc4ccccc4o3)s2)cc1C`, for which the inhibition in assay [1] (at 5 µM) turned out to be 46.3%; in assay [1] (at 50 µM), 53.4%.

`CN(Cc1ccccc1)S(=O)(=O)c1ccc(Cl)c(C(=O)NCCc2ccccn2)c1`: the inhibition was found to be 44.4% in assay [1] (at 5 µM) and 53.4% in assay [1] (at 50 µM).

As to `CCOc1ccc(Nc2n[nH]c(=S)s2)cc1`, the inhibition turned out to be 44.9% in assay [1] (at 5 µM) and 67.4% in assay [1] (at 50 µM). Besides, the call in assay [2] was inactive.

Consider `CCCn1c(N)c(C(=O)CSc2nnc(Cc3ccccc3)o2)c(=O)n(C)c1=O`, for which the figures for the inhibition in assay [1] (at 5 µM) and in assay [1] (at 50 µM) were 15.4% and 28.3%, respectively.

As for `CCOc1ccc(N2C(=O)C3Sc4[nH]c(=O)sc4C(/C=C/c4ccccc4)C3C2=O)cc1` (centres undefined), the values for the inhibition in assay [1] (at 5 µM) and in assay [1] (at 50 µM) were 67.4% and 90.8%, respectively.

For `O=C(O)CCn1c(SCc2cccc3ccccc23)nc2ccccc21`, the values for the inhibition in assay [1] (at 5 µM) and in assay [1] (at 50 µM) were 57.5% and 80.5%, respectively.

As to `O=C(NCC1CCCN(C(=O)c2cccnc2)C1)c1ccc(-c2ccccc2)cc1` (centres undefined), the figures for the inhibition in assay [1] (at 5 µM) and in assay [1] (at 50 µM) were 31.2% and 40.3%, respectively. Moreover, the compound was classed as inactive in assay [2].

`Cc1nc(CC(=O)Nc2nc(-c3ccccc3)cs2)cs1`: the inhibition worked out at 35.5% in assay [1] (at 5 µM) and 38.1% in assay [1] (at 50 µM).

Regarding `O=C(CN1C(=O)NC2(CCCC2)C1=O)Nc1nc(-c2ccc(F)cc2)cs1`, the results for the inhibition in assay [1] (at 5 µM) and in assay [1] (at 50 µM) were 39.2% and 43.6%, respectively.
